PubChem BioAssay
Several values for one entry are separate records, joined by “and”; a condition that tells them apart may be missing. Equal values may be shown once. Records with an inconclusive call do not appear. Activity calls are given as the source filed them.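 The calls were made as follows, unless noted: active = normalized viability below 100% at a tested concentration; inactive = the rest.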

Tests used:
[1] = Wnt pathway potentiators raising nuclear beta-catenin – imaging, WNT3A-conditioned medium, mouse C2C12, NPC library, primary screen (AID 1117326; in the data active = nuclear beta-catenin stimulation mostly above about 4.2%, no sharp cut-off; inactive = mostly below about 10%); conditions: stronger effect = higher value
[2] = stimulators of insulin release from INS-1E, primary screen, cell-based, 5 mM glucose, NPC library (AID 1117329;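 active = compound raises insulin release from rat beta cells at 5 mM glucose, no numeric limit stated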); conditions: rat INS-1E insulin secretion, at 10 µM, stronger effect = higher value
[3] = growth inhibition of GSK3B-pretreated HCT116 cells – cell-based, CellTiter-Glo, 0.2 to 20 µM (AID 1117336;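 active = compounds lowering colon cancer cell viability after pretreatment blocking the GSK3B kinase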); conditions: HCT116 viability after GSK3B inhibitor, at 20 µM, stronger effect = higher value
[4] = inhibition of endothelial tube formation, primary screen, imaging, VEGF stimulated, CD31 staining, tube area, NPC library (AID 1117340;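 active = compound that reduces growth-factor-driven endothelial tube area in a mixed cell culture, no cutoff stated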); conditions: VEGF-stimulated ADSC/ECFC co-culture, at 10 µM, stronger effect = higher value
[5] = GLP1 release stimulators, primary, NCI-H716, NPC library (AID 1117341;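 active = compound raises GLP1 secretion from the human gut endocrine cells, with no numeric limit stated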); conditions: NCI-H716 cells, at 10 µM, stronger effect = higher value
[6] = HCT116 colon cancer cell growth inhibition, primary screen, CellTiter-Glo luminescence, NPC library (AID 1117342;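 active = compounds that lower survival of HCT116 colon cancer cells in the luminescence readout, no numeric limit stated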); conditions: at 20 µM (top of the series)
[7] = reduced SW480 viability measured with CellTiter-Glo, NPC library, primary (AID 1117343;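 active = compounds that lower viability of the colon cancer cells in the luminescence readout, with no numeric limit stated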); conditions: CellTiter-Glo luminescence; at 20 µM (top of the series) unless noted
[8] = NPC library primary testing for decreased DLD-1 cell viability via CellTiter-Glo (AID 1117346;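 active = compounds that lower survival of DLD-1 colon cancer cells in the luminescence readout, no cutoff given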); conditions: DLD-1 viability, CellTiter-Glo luminescence; at 20 µM (top of the series)
[9] = viability loss in pontine glioma line – cell-based, JHH-DIPG-1, MIPE4.0, CellTiter-Glo, qHTS, dose response (AID 1347062; cut-off not given, nearly all actives have AC50 up to about 27 µM;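 as to AC50: cells exposed to compound for two days before readout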); conditions: JHH-DIPG-1 viability, CellTiter-Glo ATP luminescence
[10] = viability loss in pontine glioma line – cell-based, SU-DIPG-XXV, MIPE5.0, CellTiter-Glo, qHTS, dose response (AID 1347065; cut-off not given, nearly all actives have AC50 up to about 26 µM;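 also: cells exposed to compound for 48 hours before ATP readout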); conditions: CellTiter-Glo ATP luminescence
[11] = growth inhibition of DIPG cells – cell-based, MIPE4.0 library, CellTiter-Glo luminescence, qHTS (AID 1347066; cut-off not given, nearly all actives have AC50 up to about 30 µM;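 also: cells exposed to compound for 48 hours before readout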); conditions: SU-DIPG-VI viability, CellTiter-Glo ATP luminescence
[12] = JHH-DIPG-1 glioma cell viability, MIPE5.0 library, CellTiter-Glo luminescence, qHTS (AID 1347067; cut-off not given, nearly all actives have AC50 up to about 26 µM;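 also: cells exposed to compound for 48 hours before readout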); conditions: JHH-DIPG-1 glioma viability, CellTiter-Glo ATP luminescence
[13] = growth inhibition of DIPG cells – cell-based, MIPE5.0 library, qHTS (AID 1347068; cut-off not given, nearly all actives have IC50 up to about 30 µM); conditions: SU-DIPG-XXV viability
[14] = MELAS cybrid and Rieske KO viability enhancers – cell-based, MELAS cybrids, Rieske KO mouse fibroblasts, CellTiter-Glo, primary screen (AID 1508586;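 active = mean z-score across replicates of 1.96 or higher in either the MELAS or the Rieske mutant cell line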;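 also: z relative to plate mean and SD of compound and empty wells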); conditions: low glucose
[15] = viability loss in pontine glioma line – cell-based, SU-DIPG-IV, MIPE4.0, CellTiter-Glo, qHTS, dose response (AID 1347063; cut-off not given, nearly all actives have AC50 up to about 30 µM;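 also: compound exposure lasted 48 hours before the viability readout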); conditions: CellTiter-Glo ATP luminescence
[16] = P. berghei load reduction in hepatocytes – cell-based, HepG2, luciferase luminescence, HepG2 viability, primary screen (AID 624349; in the data active = parasite load remaining mostly below about 12%, no sharp cut-off; inactive = mostly above about 10%;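 also: 100% = mean of DMSO negative control wells on the same plate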); conditions: P. berghei liver stage in HepG2, luciferase luminescence, concentration not given here; parasite load remaining: stronger effect = lower value; viability: measured here: HepG2 viability without parasites
[17] = viability loss with induced miR-34 in A549 – imaging, A549 dox-inducible miR-34, nuclei and caspase counts, primary screen (AID 1347080;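 active = compounds whose cell count with miR-34 switched on is under 0.7 times the count with it off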); conditions: A549 miR-34 inducible, Hoechst nuclei count, 48 h
[18] = drug combination growth inhibition, ovarian cancer – cell-based, oncology-focused library, rucaparib conditional, profiling panel (AID 1508598); conditions: patient-derived ovarian cancer cells, CellTiter-Glo viability, 144 h, stronger effect = lower value
[19] = galactose survival enhancers in mitochondrial complex I cybrids – cell-based, galactose medium, ATP luminescence, primary screen (AID 1645843;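 active = z-score of at least 1.8 in each of two replicates, scored against plate mean and spread of sample wells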;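 also: positive z means more ATP and so rescue of galactose-driven cybrid death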); conditions: complex I mutant cybrid cells, 72 h, stronger effect = higher value
[20] = MELAS cybrid survival, CellTiter-Glo 48 h, stronger effect = higher value
[21] = Rieske KO mouse fibroblast survival, CellTiter-Glo 72 h

O=c1[nH]c(=O)n([C@H]2C[C@H](O)[C@@H](CO)O2)cc1C(F)(F)F
inactive: insulin secretion stimulation [2] 1.1% | GLP1 secretion stimulation [5] -3.2% | outcome [9] | outcome [10] | outcome [11] | outcome [12] | outcome [13] | z-score [14, 20] 0.972
1.84: z-score [14, 21]
active: nuclear beta-catenin stimulation ([1]; at 10 µM) 44.5% | viability decrease [3] 84.6% | tube area decrease [4] 99.5% | inhibition of viability [6] 84% | viability decrease (inhibition) [7] 98.1% | viability decrease (inhibition) [8] 41.5%
39%: nuclear beta-catenin stimulation ([1]; stimulation, at 2 µM)

COc1cc(NCc2ccc3nc(N)nc(N)c3c2C)cc(OC)c1OC
inactive: insulin secretion stimulation [2] 3.6% | GLP1 secretion stimulation [5] 2.9%
active: nuclear beta-catenin stimulation ([1]; at 10 µM) 40.4% | viability decrease [3] 105% | tube area decrease [4] 60.1% | inhibition of viability [6] 94.9% | viability decrease (inhibition) [7] 142% | viability decrease (inhibition) [8] 70.6% | AC50 [9] 18.7 µM | AC50 [10] 2.95 µM | AC50 [11] 20.9 µM | AC50 [12] 2.63 µM
71.7%: nuclear beta-catenin stimulation ([1]; stimulation, at 2 µM)

O=C(O)c1nc(=O)[nH]c(=O)[nH]1
0.2%: nuclear beta-catenin stimulation ([1]; stimulation, at 2 µM)
inactive: nuclear beta-catenin stimulation ([1]; at 10 µM) 0.4% | insulin secretion stimulation [2] -2.5% | viability decrease [3] -8.95% | tube area decrease [4] -8.3% | GLP1 secretion stimulation [5] 0.9% | inhibition of viability [6] -17.1% | viability decrease (inhibition) [7] 29% | viability decrease (inhibition) [8] 12.8% | outcome [9] | outcome [15] | outcome [10] | outcome [11] | outcome [12] | outcome [13]

C#Cc1cccc(Nc2ncnc3cc(OCCOC)c(OCCOC)cc23)c1
2.01 (active) and 0.197: z-score [14, 20]
active: viability decrease [3] 72.1% | inhibition of viability [6] 59.4% | viability decrease (inhibition) [8] 83.4% | AC50 [9] 7.43 µM | AC50 [15] 7.43 µM | AC50 [10] 7.42 µM | viability ([18]; at 0.000305 µM, OCI-P5x cells, without rucaparib) 93.6% | viability ([18]; at 0.00122 µM, OCI-P5x cells, without rucaparib) 96.4% | viability ([18]; at 0.0195 µM, OCI-P5x cells, without rucaparib) 97.9% | viability ([18]; at 0.0781 µM, OCI-P5x cells, without rucaparib) 99% | viability ([18]; at 0.313 µM, OCI-P5x cells, without rucaparib) 91.2% | viability ([18]; at 1.25 µM, OCI-C5x cells, with rucaparib 10 µM, 100% = cells with rucaparib alone) 76% | viability ([18]; at 1.25 µM, OCI-C5x cells, without rucaparib) 91.8% | viability ([18]; at 1.25 µM, OCI-P5x cells, without rucaparib) 83% | viability ([18]; at 5 µM, OCI-C5x cells, with rucaparib 10 µM, 100% = cells with rucaparib alone) 39.7% | viability ([18]; at 5 µM, OCI-C5x cells, without rucaparib) 62.2% | viability ([18]; at 5 µM, OCI-P5x cells, with rucaparib 20 µM, 100% = cells with rucaparib alone) 76.9% | viability ([18]; at 5 µM, OCI-P5x cells, without rucaparib) 66.3%
-0.8%: nuclear beta-catenin stimulation ([1]; stimulation, at 2 µM)
inactive: parasite load remaining [16] 380% | nuclear beta-catenin stimulation ([1]; at 10 µM) 1.3% | insulin secretion stimulation [2] 1.8% | tube area decrease [4] -49.7% | GLP1 secretion stimulation [5] 1.7% | viability decrease (inhibition) [7] 34.2% | fold change ([17]; stronger effect = lower value, cell number ratio, induced over uninduced) 0.807 | viability ([18]; at 0.000305 µM, OCI-C5x cells, with rucaparib 10 µM, 100% = cells with rucaparib alone) 108% | viability ([18]; at 0.000305 µM, OCI-C5x cells, without rucaparib) 109% | viability ([18]; at 0.000305 µM, OCI-P5x cells, with rucaparib 20 µM, 100% = cells with rucaparib alone) 121% | viability ([18]; at 0.00122 µM, OCI-C5x cells, with rucaparib 10 µM, 100% = cells with rucaparib alone) 105% | viability ([18]; at 0.00122 µM, OCI-C5x cells, without rucaparib) 109% | viability ([18]; at 0.00122 µM, OCI-P5x cells, with rucaparib 20 µM, 100% = cells with rucaparib alone) 142% | viability ([18]; at 0.00488 µM, OCI-C5x cells, with rucaparib 10 µM, 100% = cells with rucaparib alone) 109% | viability ([18]; at 0.00488 µM, OCI-C5x cells, without rucaparib) 104% | viability ([18]; at 0.00488 µM, OCI-P5x cells, with rucaparib 20 µM, 100% = cells with rucaparib alone) 111% | viability ([18]; at 0.00488 µM, OCI-P5x cells, without rucaparib) 101% | viability ([18]; at 0.0195 µM, OCI-C5x cells, with rucaparib 10 µM, 100% = cells with rucaparib alone) 105% | viability ([18]; at 0.0195 µM, OCI-C5x cells, without rucaparib) 101% | viability ([18]; at 0.0195 µM, OCI-P5x cells, with rucaparib 20 µM, 100% = cells with rucaparib alone) 122% | viability ([18]; at 0.0781 µM, OCI-C5x cells, with rucaparib 10 µM, 100% = cells with rucaparib alone) 102% | viability ([18]; at 0.0781 µM, OCI-C5x cells, without rucaparib) 106% | viability ([18]; at 0.0781 µM, OCI-P5x cells, with rucaparib 20 µM, 100% = cells with rucaparib alone) 135% | viability ([18]; at 0.313 µM, OCI-C5x cells, with rucaparib 10 µM, 100% = cells with rucaparib alone) 101% | viability ([18]; at 0.313 µM, OCI-C5x cells, without rucaparib) 104% | viability ([18]; at 0.313 µM, OCI-P5x cells, with rucaparib 20 µM, 100% = cells with rucaparib alone) 109% | viability ([18]; at 1.25 µM, OCI-P5x cells, with rucaparib 20 µM, 100% = cells with rucaparib alone) 101% | z-score [19] 1.06
-0.563 and 2.07: z-score [14, 21]
4550: cell count ([17]; measured here: total cells with miR-34 induction, stronger effect = lower value)
168%: viability [16]
5640: cell count ([17]; measured here: total cells without miR-34 induction)
1.12: fold change ([17]; measured here: relative caspase fold change +Dox/-Dox)
